Screen size: about 13,000 compounds; fewer than 10 showed an effect of 50% or more. The list is a sample of the results.

This test deals with Plasmodium falciparum. As to the kind of experiment: GSK_TCMDC: Inhibition of Plasmodium falciparum 3D7 LDH activity, using an LDH reporter assay. Test compounds present at 2uM. The test is classed as functional, organism-based.
The inhibition is the change of the read-out against control, counted positive when it falls. A lower inhibition goes with a weak effect. `COc1ccc(-c2ccc(NC(=O)c3ccccc3)cc2)cc1CN1CCCN(C)CC1` gave an inhibition of 3%. The same measure for `C=CCn1c(=N)c(C(=O)NCc2ccc(F)cc2)cc2c(=O)n3cccc(C)c3nc21`: 0%; for `CC(C)(Oc1ccc(Cl)cc1)C(=O)NCCC1CCN(CCCCCNC(=O)/C=C/c2ccc(Cl)c(Cl)c2)CC1`: 0%; for `OC(CNCCCCCCNCC(O)c1ccc(Cl)c(Cl)c1)c1ccc(Cl)c(Cl)c1` (stereo not drawn): 0%.

Take `Cc1cccc2nc(-c3ccc(-c4ccc(NC(=O)C(=O)c5cccn5C)cc4)cc3)[nH]c12`: the inhibition was 8%. Take `C[C@H]1CN(Cc2cccc(-c3cc(CNC(=O)c4cccc(CC5CCN(C)CC5)c4)ccc3F)c2)CCN1C`: the inhibition was determined as 2%. In turn, `Nc1c(I)cc(C(=O)Nc2ccc3nc4c(c(N)c3c2)CCCC4)cc1I` yielded an inhibition of 2%. Take `FC(F)(F)c1cccc(Nc2nc3nonc3nc2NC2C3CC4CC(C3)CC2C4)c1` (stereo not drawn): the inhibition was found to be 0%.

For the compound `COc1ccc2nccc([C@@H](O)CN3CCC(NCc4cc5cccc(O)c5[nH]4)CC3)c2c1`, the inhibition came out at 0%.

As to `Fc1ccc2[nH]c(-c3cccc(-c4cccc(CN5CCN(c6cnccn6)CC5)c4)c3)nc2c1`, the inhibition is 0%. The same measure for `O=C(Cc1ccccc1)NC(c1ccc(Cl)cc1)c1ccc2cccnc2c1O` (stereo not drawn): 0%; for `Cc1noc(C)c1-c1ccc2c(Nc3ccccc3C(C)(C)C)c(C(=O)NCc3ccccc3)cnc2c1`: 0%; for `Cc1cccc2nc(-c3ccc(-c4cccc(NC(=O)c5cncn5C)c4)s3)[nH]c12`: 0%.

Compound `CC(C)CNCc1cccc(-c2cccc(CN(CCCN3CCN(C)CC3)C(=O)CCC3CCCC3)c2)c1` showed an inhibition of 0%. The same measure for `Cc1cc(NC2CCN(CC3CCCCC3)C2)nc(Nc2ccc(Cl)cc2)n1` (stereo not drawn): 0%; for `Cc1noc(C)c1-c1ccc2c(Nc3cccc4c3-c3ccccc3C4=O)c(C(=O)NCc3ccccc3I)cnc2c1`: 2%. In turn, `CC(=O)Nc1ccc(OCCCCN(Cc2ccccc2C(F)(F)F)c2ccc(C#N)c(C(F)(F)F)c2)c(Cl)c1` displayed an inhibition of 0%. Consider `COc1ccc(-c2cccc(NC(=O)c3ccc(Cl)cc3)c2)cc1CN1CCNCC1`, for which the inhibition came out at 0%. The same measure for `COc1ccc2c(NN=Cc3ccc(F)cc3)ccnc2c1`: 0%. The same measure for `COc1ccc(C=NN=c2cc(C)[nH]c3ccccc23)cc1OC`: 0%; for `COC(=O)c1cccc(CNCc2ccc(-c3cccc(-c4nc5cc(C(F)(F)F)ccc5[nH]4)c3)cc2)c1`: 6%; for `CCn1c(-c2nonc2N)nc2c(-c3ccccc3)ncc(OCCCCNCCc3ncc[nH]3)c21`: 0%. The value for `CCc1c[nH]c2c(N3CCCS3(=O)=O)cc(C(=O)N[C@@H](Cc3ccccc3)[C@H](O)CNC(C)(C)CCCC(C)C)cc12` was 0%; that for `COc1ccc(C2CCC(NCCCCNC(=O)c3ccc(NC(=O)c4ccc(Cl)cc4)cc3)CC2)cc1` (stereo not drawn) was 0%. For the compound `Cc1c(-c2ccc(C(=O)NC3CC(C)(C)NC(C)(C)C3)cc2)[nH]c2cc(Cl)c(Cl)cc12`, the inhibition turned out to be 0%. The value for `O=C(Nc1cccc(F)c1)c1ccc(C(=O)NC2CCN(CC3CCCCC3)CC2)cc1` was 0%; that for `CC(C)NCc1ccc(-c2ccc(NC(=O)c3ccc(C#N)cc3)cc2)cc1` was 0%. `FC(F)(F)c1ccc2[nH]c(-c3ccc(-c4cccc(CN5CCN(c6ccncc6)CC5)c4)cc3)nc2c1` returned an inhibition of 2%.

`O=C(Nc1nc(-c2ccccn2)cc2ccccc12)c1cccc(Cl)c1` yielded an inhibition of 0%. The value for `NC(=O)C1CCN(Cc2cccc(-c3cccc(-c4nc5cc(F)ccc5[nH]4)c3)c2)CC1` was 3%; that for `CC(C)(C)c1ccc(CNC(=O)c2ccc(CNC3CCC(N)CC3)s2)cc1` (stereo not drawn) was 4%; that for `CC1(C)N=C(N)N=C(N)N1c1ccc(Cl)c(Cl)c1` was 0%.

Turning to `Cc1cc(=NN=Cc2ccccc2Cl)c2ccc(F)cc2[nH]1`, the inhibition was 0%. The value for `Cc1cc(CNCCCCCCCNCc2ccc(-c3ccccc3)cc2)ccc1O` was 0%; that for `Cc1cc(=NN=Cc2ccc(F)cc2)c2ccc(C(F)(F)F)cc2[nH]1` was 0%; that for `COc1cc(C=NN=c2cc(C)[nH]c3ccccc23)cc(OC)c1OC` was 0%.

For `O=C(NCCc1ccccc1)N(Cc1ccccc1-c1ccc(CNC2CCCC2)cc1)C1CCN(Cc2ccccc2)CC1`, the inhibition was 1%. In turn, `CCN(CC)CCN(Cc1ccc(-c2ccc(C(F)(F)F)cc2)cc1)C(=O)Cn1c(CCc2cccc(F)c2F)nc(=O)c2ccc(F)cc21` had an inhibition of 3%. Compound `COc1ccc(CNCc2ccc(F)cc2)cc1-c1ccc(OC)c(S(=O)(=O)NCCN2CCCC2)c1` displayed an inhibition of 5%. The value for `COc1ccc2c(N/N=C/c3cccc([N+](=O)[O-])c3)ccnc2c1` was 5%; that for `CCCCN1CCN(CCCNc2c3ccccc3nc3ccccc23)CC1` was 0%; that for `CON=Cc1ccn(-c2ccc(O)c3c2C[C@H]2C[C@H]4[C@H](N(C)C)C(O)=C(C(N)=O)C(=O)[C@@]4(O)C(O)=C2C3=O)c1` was 0%. The same measure for `CN(C)Cc1ccc(-c2ccc3c(Nc4ccc(Cl)cc4F)ccnc3c2)o1`: 0%; for `CN(C)c1ccc(-c2nc3cc(N)ccc3[nH]2)cc1`: 0%; for `Cc1cc(O)c(-c2cccc(Oc3ccc(Cl)cc3)c2)c(C)n1`: 0%. Take `O=C(CNC(=O)c1ccc(O)cc1)Nc1ccc(-c2cccc(-c3nc4cc(C(F)(F)F)ccc4[nH]3)c2)cc1`: the inhibition turned out to be 3%. The same measure for `CCOc1cc[nH]c(=O)n1`: 5%. The value for `O=C(NCCCCN1CCC(c2ccc3c(c2OCCO)CCCC3)CC1)c1ccc2oc(-c3ccc(C(F)(F)F)cc3)cc2c1` was 4%; that for `FC(F)(F)COc1ccc2ccccc2c1CCNCCCCNCCc1c(OCC(F)(F)F)ccc2ccccc12` was 0%; that for `COc1ccc2nccc(N3CCC(CCNCc4cc5c(cn4)OCCO5)CC3)c2n1` was 7%. As to `Cc1c2ccc(N(C)c3ccnc(Nc4ccc5c(c4)nc(NC(C)C)n5C)n3)cc2nn1C`, the inhibition is 0%. For the compound `COc1ccc(CNC(=O)Nc2cccc(-c3csc(NC(=N)N)n3)c2)cc1`, the inhibition was determined as 1%. The same measure for `O=C(C=Cc1ccc(Cl)c(Cl)c1)NCCCCCN1CCC(CCNC(=O)/C=C/c2ccccc2)CC1`: 0%; for `CCN(CC)CCN(Cc1ccc(-c2ccc(C(F)(F)F)cc2)cc1)C(=O)Cn1c(CCc2ccc(F)cc2)nc(=O)c2ccccc21`: 0%; for `Cn1cccc1C(=O)C(=O)Nc1cccc(-c2ccc(-c3nc4cc(C(F)(F)F)ccc4[nH]3)cc2)c1`: 0%. The value for `CC(=O)Nc1ccc(C(=O)Nc2cccc(-c3cccc(-c4nc5cc(F)ccc5[nH]4)c3)c2)cn1` was 1%; that for `Nc1ncc(-c2ccc3nccc(-c4ccncc4)c3c2)cc1S(=O)(=O)N1CCCCC1` was 3%.

In turn, `Cc1cc(NCC(c2ccccc2)c2ccccc2)nc(NCC2CCCCC2)n1` showed an inhibition of 3%. The same measure for `N#Cc1cccc(C(=O)Nc2ccc(-c3ccc(CN4CCCC4)cc3)cc2)c1`: 0%. Compound `Cc1[nH]c(C)c(-c2ccc(OCc3cc(F)cc(F)c3)nc2)c(=O)c1Cl` had an inhibition of 0%.

Compound `CC(=O)Nc1ccc(CCNC(C)Cc2ccc(C(=O)Nc3ccc(CC(C)NCCc4cccc(Cl)c4)cc3)cc2)cc1` (stereo not drawn) displayed an inhibition of 0%. The value for `c1cc(-c2ccc(CNCCCN3CCOCC3)cc2)cc(-c2nc3ccccc3[nH]2)c1` was 0%; that for `Clc1ccccc1C=NN=c1cc[nH]c2ccccc12` was 0%; that for `O=C1CCCN1CCCNCc1ccc(-c2ccc(-c3nc4cc(F)ccc4[nH]3)cc2)cc1` was 0%. With `Cc1[nH]c(C)c(-c2ccc(C#Cc3ccc(F)cc3F)cc2)c(=O)c1Br`, the inhibition came out at 0%. For `COc1ccc(OC)c(-c2ccc(=O)n(CC(=O)Nc3cccc4ccccc34)n2)c1`, the inhibition stood at 3%. The same measure for `CC(C)(C)c1ccc(CNC(=O)/C=C/c2ccc(-c3nc4cc(C(C)(C)C)ccc4[nH]3)cc2)cc1`: 0%; for `CN(C)CCCN1CCN(Cc2ccc(-c3ccc(-c4nc5ccccc5[nH]4)s3)cc2)CC1`: 4%. The value for `CC(C)Nc1nc(NCCc2c[nH]cn2)nc(Nc2ccc(Oc3ccccc3)cc2)n1` was 1%. The compound `CN1CCC(NC(=O)c2cc(Oc3ccc4c(c3)CCN4C(=O)Nc3cccc(C(F)(F)F)c3)ccn2)CC1` gave an inhibition of 0%. The same measure for `FC(F)(F)COc1c(CCNCCCCNCCc2ccc3ccccc3c2OCC(F)(F)F)ccc2ccccc12`: 0%. For `CN(CCN)Cc1cccc(-c2cccc(-c3nc4cc(C(F)(F)F)ccc4[nH]3)c2)c1`, the inhibition was determined as 0%. The same measure for `CC(C)CCCC(C)NC[C@@H](O)[C@H](Cc1ccccc1)NC(=O)c1cc(N2CCCC2=O)cc(N(c2ccccc2)S(C)(=O)=O)c1` (stereo partly drawn): 0%; for `ON=C(c1nc2ccccc2[nH]1)c1nc2ccccc2[nH]1`: 6%. `O=S(=O)(NCCN1CCCC1)c1cccc(-c2ccc(CNCc3ccsc3)cc2)c1` came in with an inhibition of 6%. In turn, `COc1cccc(CCc2nc3c(N4CCC(Cc5ccccc5)CC4)cccc3n2CC2CNCCO2)c1` (stereo not drawn) displayed an inhibition of 4%. The same measure for `CCN(CC)CCN(Cc1ccc(-c2ccc(C(F)(F)F)cc2)cc1)C(=O)Cn1c(CCc2ccc(F)c(C#N)c2)nc(=O)c2ccccc21`: 0%. `CCc1c(CCNCCCCCCNCCc2ccc(Br)cc2)ccc(O)c1O`: the inhibition was 0%.

Take `Nc1c2c(nc3ccc(Oc4ccc(Cl)cc4)cc13)CCCC2`: the inhibition came to 0%. The value for `Cc1cc(N[C@@H](Cc2ccccc2)C(=O)NCc2cccs2)nc(NCCc2ccccn2)n1` was 0%; that for `COc1cc(C=CC(=O)N2CCC(CCN3CCC(c4c[nH]c5ccccc45)CC3)CC2)cc(OC)c1` was 0%; that for `COc1cc2nc(N3CCC(CNC(=O)c4ccc(NC(=O)c5ccc(Cl)cc5)cc4)CC3)nc(N)c2cc1OC` was 0%. `CCNC1=NC2=C(CC(C(C)(C)C)CC2)C2(CCC(C(C)(C)C)CC2)S1` (stereo not drawn) returned an inhibition of 4%. The value for `Cc1ccc(Cc2c[nH]c(NCCSCc3ccc(CN4CCOCC4)o3)nc2=O)cn1` was 0%; that for `Cc1cc(-c2c[nH]c3ncc(-c4cccc5ncccc45)cc23)ccc1C(=O)O` was 0%. The value for `Cc1cccc2nc(-c3ccc(-c4ccc(CN5CCCCC5)cc4)cc3)[nH]c12` was 0%; that for `Cc1cc(I)ccc1Nc1nc2nonc2nc1Nc1ccc(I)cc1C` was 0%; that for `CS(=O)(=O)c1ccc(CNCc2ccc(-c3cccc(-c4nc5cc(C(F)(F)F)ccc5[nH]4)c3)cc2)cc1` was 8%.
